Data taken from the supplement of paper PMC11219838.
Unmarked numbers belong to inactive results.

system: Meloidogyne hapla J2; test: proportion of mobile M. hapla J2 relative to DMSO control (fraction of DMSO control); higher = more viable, less nematicidal, active = 0.7 or less; conditions: 60 µM; 5 days; temperature: 20 °C
Protocol: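 DODA library (846 commercial 1,3,4- and 1,2,4-oxadiazole compounds plus commercial nematicide controls) screened at a single dose of 60 µM (0.6% DMSO) in 96-well plates, two biological replicates. Read-outs: C. elegans N2 L1 survival/reproduction score at day 6, 20 °C (0: 0-10 worms, 1: 11-20, 2: 21-50, 3: >50, 4: overgrown/starved). C. elegans daf-2 dauer, D. dipsaci and M. hapla J2 mobility at day 5, 20 °C, and P. penetrans mobility at day 5, 20 °C, each relative to DMSO controls. M. hapla egg hatching at day 12, 25 °C, relative to the mean of 8 DMSO wells on the same plate.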

SMILES | proportion of mobile M. hapla J2
Brc1ccc(CSc2nnc(-c3cccnc3)o2)cc1 | 0.911
Cc1cccc(-c2noc(COc3ccc(Cl)cc3C)n2)c1 | 0.925
O=C(Nc1cccnc1)c1ccccc1-c1nc(-c2ccc(Cl)cc2)no1 | 0.934
Fc1ccc(-c2noc(-c3ccc(F)cc3)n2)cc1 | 1.01
COc1cccc(-c2noc(CSc3ccc(Cl)cc3)n2)c1 | 1.03
Cc1ccc(-c2nnc(SCc3ccccc3)o2)cc1 | 0.256 (active)
Cc1cc(OCc2nc(-c3ccc(NC(=O)c4ccc5c(c4)OCO5)cc3)no2)ccc1Cl | 0.843
Cc1ccc(-c2noc(-c3ccc(-n4nncc4C)cc3)n2)cc1 | 0.978
Cc1ccc(-c2noc(COc3cccc(C)c3)n2)cc1 | 0.972
COc1ccc(-c2nnc(SCC(=O)Nc3cc(Cl)ccc3C)o2)cc1 | 0.904
CC(=O)Nc1cccc(-c2nnc(SCc3ccccc3)o2)c1 | 0.976
CC(C)Oc1ccc(-c2nc(-c3cccnc3)no2)cc1 | 0.899
COc1ccc(CCC(=O)Nc2ccc(-c3noc(-c4ccc(F)cc4)n3)cc2)cc1 | 0.746
Cc1ccc(C)c(OCc2nc(-c3ccccc3Cl)no2)c1 | 0.854
Nc1nc(CSc2nnc(-c3ccccc3)o2)cs1 | 0.752
Cc1cccc(OCc2nc(-c3ccccc3Cl)no2)c1 | 1.08
CCOc1ccccc1-c1nnc(SCC(=O)Nc2ccccc2)o1 | 0.907
Cc1ccc(-c2nc(-c3ccc(Br)cc3)no2)cc1 | 0.916
COc1ccc(-c2noc(-c3ccccc3Cl)n2)cc1 | 0.885
c1ccc(-c2noc(CSc3nc4ccccc4[nH]3)n2)cc1 | 1.05

SMILES | proportion of mobile M. hapla J2
Fc1ccc(-c2noc(COc3ccccc3)n2)cc1 | 1.07
CC(C)(C)c1ccc(OCc2nc(-c3ccncc3)no2)c(Br)c1 | 0.875
O=C(CSc1nnc(-c2ccc(Cl)cc2Cl)o1)Nc1ccccn1 | 0.838
O=C(CSc1nnc(-c2ccccc2)o1)c1ccc(Br)cc1 | 0.966
CCOc1cc(-c2nc(-c3cc4ccccc4nc3OC)no2)cc(OCC)c1OCC | 1.04
Cc1ccc(-c2nc(-c3ccccc3Br)no2)cc1 | 0.962
CCOc1ccccc1NC(=O)CSc1nnc(-c2ccco2)o1 | 1.01
COc1nc(C)ccc1-c1noc(-c2ccc(C)cc2)n1 | 0.926
COc1ccc(-c2nnc(SCC(=O)Nc3ccc(C(C)C)cc3)o2)cc1 | 0.967
Fc1ccccc1-c1nc(-c2ccc(Cl)cc2)no1 | 0.956
Brc1ccc(-c2noc(-c3ccc(Br)o3)n2)o1 | 0.949
Ic1ccc(CSc2nnc(-c3ccccc3)o2)cc1 | 0.991
Cc1ccccc1-c1nnc(SCc2ccc(F)cc2)o1 | 0.939
Cc1ccc(-c2noc(-c3cc(C)cc(C)c3)n2)cc1 | 0.719
COc1ccc(-c2noc(-c3ccc(C)cc3)n2)cc1 | 0.998
Cc1ccc(-c2nc(-c3ccccc3)no2)cc1Cl | 0.996
CCn1c(SCc2ccc(OC)cc2)nnc1-c1ccco1 | 0.611 (active)
CCc1ccc(NC(=O)CSc2nnc(-c3ccco3)o2)cc1 | 0.899
CCN(CC)C(=O)CSc1nnc(-c2ccc(Br)cc2)o1 | 1.04
O=C(CSc1nnc(-c2ccco2)o1)Nc1ccc(Br)cc1 | 1.05
